Source: PubChem BioAssay
Sampled rows, rich in hits. Any-hit rate of the full collection: about 3.3%.
BoNT F protease: blocks Botulinum neurotoxin F light chain protease; Multiplex microsphere protease cleavage assay, flow cytometry; inhibition, % at 10 µM; 360,000 compounds, 0.22% hits; AID 588497; in the data active = inhibition above about 35%, passing the limit was not always enough; inconclusive = no clear call, values can overlap the other calls
MazEF act: activators of E. coli MazEF toxin-antitoxin RNase; P0AE70; FAM/BHQ RNA-DNA oligo cleavage fluorescence, 5 h; activation, % at 20 µM; 350,000 compounds, 0.32% hits; AID 504720; in the data active = activation above about 50%
Target sequence (P0AE70 whole entry, looked up): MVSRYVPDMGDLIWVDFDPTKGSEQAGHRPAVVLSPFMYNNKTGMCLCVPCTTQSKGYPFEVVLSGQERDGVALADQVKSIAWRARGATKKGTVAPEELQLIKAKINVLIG
BoNT-A LC inh2: BoNT A light chain protease inhibition; inhibition, % at 10 µM; AID 588499; 360,000 compounds, 0.17% hits; multiplex microsphere protease substrate cleavage, flow cytometry
Anthrax LF prot: blocks Bacillus anthracis lethal factor protease | AID 588501 | P15917 | inhibition, % at 10 µM | multiplex microsphere protease cleavage assay, LF | 360,000 compounds, 0.12% hits
Autofluor counter: counter-screen for toxin protease inhibitors: compound fluorescence | compound autofluorescence counterscreen, microsphere flow cytometry; stronger effect = higher value | fluorescence intensity (test concentration not listed) | 360,000 compounds, 3.1% hits | AID 624483; in the data active = fluorescence intensity above about 16000; inconclusive = no clear call, values can overlap the other calls
PriA SSB inh: blocks PriA binding to SSB C-terminal tail. 430,000 compounds, 0.6% hits. inhibition, % at 33 µM. AID 1272365. AlphaScreen SSBct-PriA binding, biotinylated peptide; in the data active = inhibition mostly above about 37%, no sharp cut-off; inactive = mostly below about 20%
A number is an active result. Cut-off read from the data, not from the text of the source, unless noted: active = inhibition above about 30%; inconclusive = no clear call, values can overlap the other calls; inactive = below that.

How did Cc1ccc(-n2[nH]c(C)c(C=Nc3ccc4[nH]c(=O)[nH]c4c3)c2=O)cc1C do in these assays?
BoNT F protease: inactive; MazEF act: 63; BoNT-A LC inh2: inactive; Anthrax LF prot: inactive; Autofluor counter: inactive; PriA SSB inh: inactive

Results for O=C(Cn1cccc1)N1CC(S(=O)(=O)c2ccc(Cl)cc2)C1 ?
PriA SSB inh: inactive

What do the screens show for `NNC(=O)c1n[nH]c2c1CCC2`?
PriA SSB inh: inactive

How did COc1ccc(-c2cncc3nccn23)cc1OC do in these assays?
BoNT F protease: inactive; BoNT-A LC inh2: inactive; Anthrax LF prot: inactive; Autofluor counter: inactive

What do the screens show for `Cc1ccc(NC(=NS(=O)(=O)c2cccs2)c2ccccc2)c(C)c1`?
PriA SSB inh: inactive

What do the screens show for `CCOc1ccc(-c2nc(C#N)c(N3CCCCCC3)o2)cc1`?
BoNT F protease: inactive; MazEF act: inactive; BoNT-A LC inh2: inactive; Anthrax LF prot: inactive; Autofluor counter: inactive; PriA SSB inh: 93

Results for Cc1ccc(C2CC2C(=O)NNC(=S)Nc2cccc(Cl)c2)cc1 (configuration not stated) ?
BoNT F protease: inactive; MazEF act: inactive; BoNT-A LC inh2: inactive; Anthrax LF prot: inactive; Autofluor counter: 20873; PriA SSB inh: inactive

Results for CCOc1ccc(N2CCn3c(SCc4ccccn4)nnc32)cc1 ?
PriA SSB inh: inactive

Results for CC(C)(C)NC(=O)C1Cc2ccccc2CN1C(=O)Nc1cccc(Cl)c1 (configuration not stated) ?
BoNT F protease: inactive; MazEF act: 113; BoNT-A LC inh2: inactive; Anthrax LF prot: inactive; Autofluor counter: inactive; PriA SSB inh: inactive

Results for CCOC(=O)/C=c1\s/c(=C\c2ccc3cc(OC)ccc3c2)c(=O)n1CC(=O)NCC1CCCO1 (configuration not stated) ?
BoNT F protease: inactive; MazEF act: 170; BoNT-A LC inh2: inactive; Anthrax LF prot: inactive; Autofluor counter: inactive

What do the screens show for `Cc1c(C#N)c2ncnc(-c3ccccc3)c2n1-c1ccccc1`?
BoNT F protease: inactive; MazEF act: inactive; BoNT-A LC inh2: inactive; Anthrax LF prot: inactive; Autofluor counter: 23956; PriA SSB inh: inactive

How did Oc1ccc(CN2CCc3ccccc3C2)c2cccnc12 do in these assays?
BoNT F protease: inactive; MazEF act: inactive; BoNT-A LC inh2: inactive; Anthrax LF prot: inactive; Autofluor counter: 16689; PriA SSB inh: 101

How did Cc1ccc(S(=O)(=O)Nc2cc(C(=O)O)ccc2N2CCCCC2)cc1 do in these assays?
BoNT F protease: inactive; MazEF act: inactive; BoNT-A LC inh2: inactive; Anthrax LF prot: inactive; Autofluor counter: 23478; PriA SSB inh: inactive

How did COc1ccc(OC)c(C(=O)c2ccc(C(=O)Nc3ccccc3)cc2)c1 do in these assays?
BoNT F protease: inactive; MazEF act: inactive; BoNT-A LC inh2: inactive; Anthrax LF prot: inactive; Autofluor counter: inactive; PriA SSB inh: inactive

What do the screens show for `O=C(Nc1ccc(-c2ccc3nnc(-c4ccccn4)n3n2)cc1)c1ccccc1Cl`?
PriA SSB inh: 82

Results for Cc1ccc(C2=NN(CC(=O)O)C(=O)CC2)cc1 ?
BoNT F protease: 49.5; MazEF act: inactive; BoNT-A LC inh2: inactive; Anthrax LF prot: inactive; Autofluor counter: inactive; PriA SSB inh: inactive

How did CC1CCc2c(sc3nc(SCC(=O)N4CCOCC4)n(-c4ccccc4)c(=O)c23)C1 (configuration not stated) do in these assays?
PriA SSB inh: inactive

How did COc1ccc(OC)c(/C=N/NC(=O)CCc2c(C)n[nH]c2C)c1 do in these assays?
BoNT F protease: 40; MazEF act: inactive; BoNT-A LC inh2: inactive; Anthrax LF prot: inactive; Autofluor counter: inactive; PriA SSB inh: inactive

Results for Cn1nccc1/C=C(/C#N)S(=O)(=O)c1ccccc1 ?
BoNT F protease: inactive; MazEF act: inactive; BoNT-A LC inh2: inactive; Anthrax LF prot: inactive; Autofluor counter: inconclusive; PriA SSB inh: inactive

Results for Clc1ccc(-c2noc(COc3ccccc3)n2)cc1 ?
BoNT F protease: inactive; MazEF act: inactive; BoNT-A LC inh2: inactive; Anthrax LF prot: inactive; Autofluor counter: 22341; PriA SSB inh: inactive

How did CC(=O)c1cccc(NC(=O)Cc2cccs2)c1 do in these assays?
BoNT F protease: inactive; MazEF act: inactive; BoNT-A LC inh2: inactive; Anthrax LF prot: inactive; Autofluor counter: 23709; PriA SSB inh: inactive

Results for Cc1ccc(C)c(S(=O)(=O)N2CCN(Cc3ccc4c(c3)OCO4)CC2)c1 ?
PriA SSB inh: inactive

How did CCC(C(=O)Nc1cc(-c2cn3nc(OC)ccc3n2)ccc1F)c1ccccc1 (configuration not stated) do in these assays?
PriA SSB inh: inactive
